PP1 counter – counter-screen for PP5 inhibitors: inhibitors of human PP1-alpha; inhibition, % at 6.7 µM; purified PP1alpha, OMFP fluorescence; hit rate 0.9% among 320,000;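 active = inhibition above the mean inhibition of all tested compounds plus 3 SD, computed separately for each screening campaign, cut at about 15% in these data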
NadD inh – inhibitors of Staphylococcus aureus NadD; purified NadD enzyme, colorimetric absorbance read-out; inhibition, % at 20 µM; AID 602399; hit rate 0.78% among 360,000; in the data active = inhibition above about 26%
PP5 primary – blocks human protein phosphatase 5 activity | P53041 | purified PP5c, OMFP substrate fluorescence | inhibition, % at 6.7 µM | hit rate 0.18% among 320,000 | AID 1987;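 active = inhibition above the campaign's mean inhibition across all tested compounds plus 3 SD, cut at about 9.5% in these data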;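 also: 0% = DMSO only and 100% = 100 µM cantharidin control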
Target sequence (P53041 whole entry, looked up): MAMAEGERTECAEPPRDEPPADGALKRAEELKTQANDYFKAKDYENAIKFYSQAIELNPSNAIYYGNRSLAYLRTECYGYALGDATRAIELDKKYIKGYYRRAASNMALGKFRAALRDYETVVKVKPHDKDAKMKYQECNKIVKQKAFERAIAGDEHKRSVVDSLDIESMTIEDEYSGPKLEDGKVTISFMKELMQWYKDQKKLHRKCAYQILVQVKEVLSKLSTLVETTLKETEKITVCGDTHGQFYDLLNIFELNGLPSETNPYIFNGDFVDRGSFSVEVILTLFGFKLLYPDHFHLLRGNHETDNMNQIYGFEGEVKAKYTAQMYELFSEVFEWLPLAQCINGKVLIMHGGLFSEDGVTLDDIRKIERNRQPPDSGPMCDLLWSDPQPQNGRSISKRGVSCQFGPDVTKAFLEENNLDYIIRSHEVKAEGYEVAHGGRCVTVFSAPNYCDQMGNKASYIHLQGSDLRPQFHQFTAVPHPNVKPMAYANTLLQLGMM
PREPL inhibitor – human PREPL enzyme inhibition. Q4J6C6. recombinant PREPL, fluorescence polarization activity-based probe. inhibition, % at 5.96 µM. hit rate 0.68% among 320,000. AID 2751; in the data active = inhibition above about 43%;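 also: 0% = enzyme with DMSO and 100% = wells lacking enzyme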
Rpn11 block – inhibitors of human proteasome Rpn11 | O00487 | human 26S proteasome, Ub4-pepOG fluorescence polarization; 20S core pre-blocked with epoxomicin | inhibition, % at 20 µM | hit rate 0.59% among 360,000;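 active = inhibition at 20 µM, scaled to each plate's controls, above about 33%, limit read from the data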
PP1 confirm – human PP1 phosphatase inhibition, confirmation; shares compounds with PP1 counter; purified PP1alpha, OMFP substrate fluorescence; inhibition, % at 6.7 µM; hit rate 52% among 1,900; AID 2358;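 active = mean PP1 inhibition above a set limit taken from the earlier primary screen, cut at about 15% in these data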
PP5 counter – inhibits human PP5 phosphatase in PP1 counter-screen | purified PP5c, OMFP fluorescence | inhibition, % at 6.7 µM | shares compounds with PP1 counter | hit rate 4% among 1,900;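 active = mean PP5 inhibition over triplicate wells above about 9.5% taken from the earlier PP1 screen, limit read from the data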
The depositor's hits bear a star; nt = not tested or not shown. The list is not random: actives were taken first. Their share in the collection is about 2.4%.

SMILES	PP1 counter	NadD inh	PP5 primary	PREPL inhibitor	Rpn11 block	PP1 confirm	PP5 counter
COc1cccc(N(C(=O)CS(=O)CC(=O)Nc2ccc(F)cc2)C(C(=O)NC2CCCCC2)c2cccs2)c1 (centres undefined)	20.0*	-3.9	1.1	6.7	-2.2	27.8*	-0.2
Cc1oc(-c2ccc(Cl)cc2)nc1CN1CCC(C(=O)NCc2cccnc2)CC1	0.7	-5.3	-2.6	12.1	-0.4	nt	nt
CCN(Cc1ccccc1)S(=O)(=O)c1ccc(C(=O)N(CCCN(C)C)c2nc3c(C)c(C)ccc3s2)cc1	18.6*	0.1	5.2	10.8	0.4	-3.1	3.4
Cc1cc2cc(CNC(=O)c3cc4ccccc4o3)ccc2n1C	22.4*	nt	4.6	65.0*	nt	9.3	-2.2
COc1ccc(CNC(=O)c2ccc(CNc3c(NC4CCCCC4)c(=O)c3=O)cc2)cc1	25.1*	-3.7	1.8	-2.8	1.6	14.4	-4.2
CCCCc1c(Cc2cccc(F)c2)ncn1CCc1ccccc1OC	nt	-0.4	nt	nt	nt	nt	nt
Cc1nc(-c2ccccn2)nc(N(C)c2ccccc2)c1Cl	27.5*	-3.7	1.3	0.3	11.6	23.4*	-4.0
COC(=O)NC1CCC(NC(=O)OC)CC1 (centres undefined)	1.1	-5.0	1.2	1.3	-11.6	nt	nt
O=C(O)C1C2CCC(O2)C1C(=O)NCc1ccccc1Br (centres undefined)	16.9*	5.4	34.1*	-6.8	-7.5	10.1	17.3*
S=c1[nH]nc(-c2cccnc2)n1-c1ccc2c(c1)OCCO2	51.7*	1.7	-0.5	12.1	15.3	-1.6	-3.8
Cc1ccc(NC(=O)c2ccccc2OCc2ccc([N+](=O)[O-])cc2)nc1	6.4	0.7	-3.6	16.1	-1.7	nt	nt
Cc1cccc(OCCn2c(NC(=O)c3ccco3)nc3ccccc32)c1	19.5*	-4.1	3.0	-33.3	0.2	2.5	7.3
O=C(O)c1cc(-c2ccc(Cl)cc2)n(-c2ccccc2)n1	41.8*	5.0	2.3	0.2	9.1	43.1*	-5.7
COC(=O)c1cc2sccc2n1CC(=O)N(C)c1ccccc1	43.5*	3.1	3.7	-6.3	-5.9	1.9	0.0
Oc1c(C(Nc2cccc(C(F)(F)F)c2)c2ccncc2)ccc2cccnc12 (centres undefined)	18.2*	7.0	4.0	12.7	30.4	13.6	-3.2
COc1ccc(C(=O)NCc2ccc(-c3nc4ccccc4s3)cc2)cc1	20.0*	-1.5	0.2	-2.3	8.4	25.0*	-2.1
CC(=O)CC1c2ccccc2C=C(c2ccsc2)N1c1ccc(-c2cccs2)cc1 (centres undefined)	nt	23.6	nt	nt	nt	nt	nt
Cc1ccc(-n2nc(C(=O)N3CCOCC3)cc2-c2ccc(Cl)cc2)cc1	2.6	-3.7	6.8	-12.9	-5.9	nt	nt
CC(OC(=O)c1ccc(Br)o1)C(=O)NCC1CCCCC1 (centres undefined)	nt	-5.6	nt	6.5	-2.1	nt	nt
Cc1cc(=S)[nH]c2c(C)cccc12	-3.1	5.0	-0.4	-5.2	-18.7	nt	nt
COCc1cc(N2CCCCC2)nc(-c2ccccc2)n1	0.6	6.6	2.9	-2.1	3.6	nt	nt
COc1ccc2nc(NC(=O)c3cccc(-c4cc5ccccc5oc4=O)c3)sc2c1	23.4*	24.6	-0.7	-4.2	0.1	25.8*	-2.8
O=C(O)c1ccccc1N/N=C/c1cc(Br)cc(Br)c1O	22.8*	4.6	1.0	19.3	7.8	10.6	-0.7
O=C(O)C1C2CCC(O2)C1C(=O)Nc1cnn(Cc2ccccc2)c1 (centres undefined)	24.1*	-6.2	40.8*	3.4	-14.9	6.7	17.9*
COc1ccc(-c2coc3c(CN4CCCCC4)c(O)c(CN4CCCCC4)c(O)c3c2=O)cc1	29.0*	nt	4.0	29.8	nt	-8.9	-7.7
O=C(NNC(=O)c1cc(-c2ccccc2)nc2ccccc12)c1csc(N2CCOCC2)n1	-7.3	16.3	0.8	-4.4	16.0	nt	nt
CCOc1cc(/C=N/Nc2cc(C)nc(-n3nc(C)cc3C)n2)ccc1O	22.5*	-4.6	2.0	-1.1	-2.3	22.1*	2.6
O=C(OC1C2CCC1C1CN(CCc3ccccc3)CC12)c1ccccc1 (centres undefined)	-3.8	-2.1	4.5	14.4	1.9	nt	nt
CCCCN(C)C(=O)c1ccc(Nc2nc(C(N)Cc3ccc(C(F)(F)F)cc3)cs2)nc1 (centres undefined)	nt	16.3	nt	nt	-1.7	nt	nt
COc1ccc(/C=N/Nc2cc(C)nc(-n3nc(C)cc3C)n2)c(OC)c1	36.9*	10.3	2.2	19.0	-0.5	47.7*	1.3

Screening data as filed in PubChem BioAssay.
